Many of the other results were omitted from the sample, so hits are more common in it than they were.
Giardia FBPA inh: Giardia lamblia aldolase inhibition | A8B2U2 | purified Giardia FBPA | Potency, µM (titrated, usually from 59.6 µM), most hits filed as inhibitors | 0.71% of 290,000 active; further: nearly all actives have a fitted effect of over 55% in size
Target sequence (A8B2U2 whole entry, looked up): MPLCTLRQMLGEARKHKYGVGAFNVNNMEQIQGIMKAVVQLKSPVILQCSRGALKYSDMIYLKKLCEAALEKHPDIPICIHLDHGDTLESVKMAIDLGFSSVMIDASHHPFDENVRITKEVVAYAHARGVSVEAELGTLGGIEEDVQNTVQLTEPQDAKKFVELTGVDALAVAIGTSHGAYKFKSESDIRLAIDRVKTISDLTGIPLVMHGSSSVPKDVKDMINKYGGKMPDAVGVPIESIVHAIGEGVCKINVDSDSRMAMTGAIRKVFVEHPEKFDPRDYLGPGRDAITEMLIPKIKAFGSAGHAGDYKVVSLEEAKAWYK
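40 nM FBPA preincubated 10 min at RT with compound (up to 57.5 uM final), then substrate plus GAPDH/TPI/NAD/arsenate coupling and diaphorase/resazurin added. Fluorescence read after 20 min at RT, 525/598 nm.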
CHX counter: counter-screen for Shiga toxin inhibitors: cycloheximide protein synthesis inhibition. cell reporter, cycloheximide protein synthesis inhibition counterscreen. max response, %. 12% of 300,000 active. AID 2314; in the data active means max response mostly above about 13%, no sharp cut-off; inactive means mostly below about 14%; further: read at 38.3 µM for the half of the compounds with a filed dose
Shiga toxin inh: Shiga toxin inhibition; inhibition, % at 38.7 µM; 9.2% of 290,000 active; Vero cells, Shiga toxin protein synthesis inhibition reporter; AID 2315; in the data active means inhibition mostly above about 28%, no sharp cut-off; inactive means mostly below about 43%
LmPK inhibitor: inhibitors of Leishmania mexicana pyruvate kinase; Q27686; purified LmPK, Kinase-Glo ATP luminescence, 1 h; Potency, µM (series often up to 57.5 µM), most hits filed as inhibitors; 0.37% of 290,000 active; AID 1721
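0.1 nM LmPK, 0.5 mM PEP, 0.1 mM ADP; 50 mM imidazole pH 7.2, 7 mM MgCl2, 50 mM KCl; 1 h RT. Kinase-Glo luminescence readout, normalized to no-enzyme (full inhibition) and uninhibited wells.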
RE007 growth inh: less growth of the S. pombe RE007 Vpr strain; Potency, µM (highest dose often 92.2 µM), hits mostly inhibitors; 0.21% of 360,000 active; S. pombe RE007 Vpr strain, BacTiter-Glo ATP luminescence, 24 h; active means well fitted falling curve with a large enough effect; inconclusive means small, poorly fitted or top-dose-only effect; inactive means no such curve, though single readings can be large or run the other way; further: nearly all actives have a fitted effect of over 50% in size
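Fission yeast strain RE007, carrying one chromosomally integrated HIV-1 vpr copy, was seeded at OD 0.01 in PMG+AL medium with 23 nL pinned compound. After 24 h at 30 °C and 99% humidity, viability was read by BacTiter-Glo luminescence.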
TbPYK inhibitor: T. brucei pyruvate kinase inhibition; Q57TT1; TbPYK enzyme, Kinase-Glo Plus ATP luminescence, 45 min; Potency, µM (titrated, usually from 76.8 µM), actives largely listed as inhibitors; 0.12% of 410,000 active; further: nearly all actives have a fitted effect of over 50% in size
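Assay buffer: 50 mM TEA pH 7.2, 100 mM KCl, 10 mM MgCl2, 0.05% BSA, 0.01% Tween-20. Pyruvate kinase from T. brucei plus substrate met compound, then ADP (130 uM final). Luminescence was read post 45 min RT.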
A number is an active result; . = inactive; ? = inconclusive; / = no result shown. Unless noted, the call rests on the fitted dose curve; in most records, active means well fitted curve in the direction sought with a large enough effect; inconclusive means small, poorly fitted or top-dose-only effect, or another doubt; inactive means no such curve, though single readings can be large; an effect the other way counts as inactive or inconclusive.

SMILES	Giardia FBPA inh	CHX counter	Shiga toxin inh	LmPK inhibitor	RE007 growth inh	TbPYK inhibitor
Cc1cc(NC(=O)C(C)(C)C)no1	.	.	.	.	.	.
CC1C/C(=C/c2cccn2C)C(=O)/C(=C/c2cccn2C)C1 (configuration not stated)	.	29	49	.	?	.
O=C(/C=C/c1ccco1)NC(=S)Nc1cc(-c2nc3ccccc3s2)ccc1Cl	.	58	94	.	.	.
N#Cc1cc2c(nc1SCc1cccnc1)CCCCC2	.	.	130	.	.	.
Cc1ccc(CNC(=O)Cc2noc3ccccc23)cc1	.	33	51	.	.	.
Cc1ccc(NC(=O)CCS(=O)(=O)c2ccc3c(c2)oc(=O)n3C)c(Br)c1	/	/	/	/	/	.
N#C/C(=C\c1ccncc1)c1ccccn1	.	.	.	.	?	.
CCOC(=O)c1ccc(NC(=S)Nc2ccccc2)cc1	.	.	.	.	.	.
COc1ccc(/C=C2\CC/C(=C\c3ccc(OC)c(OC)c3)C2=O)cc1OC	.	.	.	.	.	.
O=C(CC1OC(=O)c2ccccc21)Nc1ccc(Cl)c(S(=O)(=O)N2CCCCC2)c1 (configuration not stated)	/	/	/	/	.	.
O=C(CCc1nnc(CCCCc2ccccc2)o1)NCc1cccc(F)c1	.	.	.	.	.	.
CC1CC1C(=O)Nc1nc(-c2cccs2)c(-c2cccs2)s1 (configuration not stated)	.	19	.	.	.	.
Cc1ccc(/C=C/C(=O)c2ccccc2O)cc1	.	40	88	.	.	.
Cc1ccc(NC(=O)Cn2cnc3c(=O)n(C)c(=O)n(C)c32)c(C)c1	.	.	.	.	.	.
COC(=O)[C@H](Cc1ccccc1)NC(=O)Cn1ccc(NC(=O)OCc2ccccc2)nc1=O	/	/	/	/	.	.
CCOC(=O)c1ccc(NC(=S)NC(=O)COc2ccccc2)cc1	.	55	.	.	.	.
COc1ccc2c(CC(=O)Nc3nc(C)cs3)coc2c1	.	.	.	.	.	.
COc1ccc(S(=O)(=O)N(CC(=O)Nc2cccc(C)c2)c2ccc(C)cc2)cc1OC	/	/	/	/	/	.
CCOc1cccc2cc(-c3nc4sc5c(c4c(=O)[nH]3)CCC(C(C)(C)C)C5)c(=O)oc12 (configuration not stated)	/	/	/	/	/	.
CCOC(=O)C1CCN(S(=O)(=O)c2cc(Br)cc3c2N(C(=O)CC)CC3)CC1	/	/	/	/	/	.
Cc1ccccc1N1C(=O)NC(=O)/C(=C\c2cnn(-c3ccccc3)c2)C1=O	.	24	56	.	.	?
CC12CCC=CC1C(c1ccoc1)N(Cc1ccccc1)C2=O (configuration not stated)	.	.	.	/	/	/
N#CCCN/N=C(/Cc1nc2ccccc2[nH]1)c1ccc(Cl)cc1	.	30	67	.	/	/
O=C(COC(=O)c1n[nH]c2ccccc12)c1cccc(Br)c1	/	18.4	.	.	.	.
Cn1c(-c2c(N)n(C3CCCC3)c3nc4ccccc4nc23)nc2ccccc21	.	.	.	.	7.1µM	.
SMILES	Giardia FBPA inh	CHX counter	Shiga toxin inh	LmPK inhibitor	RE007 growth inh	TbPYK inhibitor
Cc1occc1-c1n[nH]c(=S)n1-c1ccccc1	.	.	.	?	.	18µM
COc1ccc(Oc2nccc(-c3ccccc3)c2C#N)cc1	.	77	133	.	.	.
O=C(/C=C/c1ccc(F)cc1)N1CCCc2ccccc21	.	.	43	.	.	.
COc1c2c(cc3c1C(NC(N)=O)[N+](C)(C)CC3)OCO2 (configuration not stated)	.	/	/	/	/	/
COC(=O)c1c(NC(=O)C2CCC2)sc(C(=O)N(C)C)c1C	.	.	.	.	.	.
Nc1nc(-c2ccccn2)nc(N)c1Cc1c(F)cccc1Cl	.	34	.	.	?	.
Nn1c(COc2ccccc2)nc2ccccc2c1=O	.	48	57	.	.	.
